Test results reported in the supplement of paper PMC6522484.
± gives the standard deviation of the averaged measurements.

These molecules were tested on SW480 (assay: cell viability (CellTiter-Glo) relative to plate median (fraction of plate median); higher = more viable cells). Details: 5 µM; treatment time 24 h; reporter: 7TFP.
How it was run: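 Values are well luminescence normalised to the plate median, from either a firefly luciferase or a CellTiterGlo readout on parallel plates. The cells, colorectal cancer lines stably transduced with lentiviral 7TFP or TCF4/Wnt firefly luciferase reporters, were treated with library compounds at a final 5 µM for 24 h. The mean of two independent replicates is listed.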

**Q.** `CN1CCC(=C2c3ccccc3Sc3ccccc32)CC1` was tested. Which cell viability did it give?
**A.** 1.03 ± 0.059

**Q.** Which cell viability does the source give for `NCc1ccc(S(N)(=O)=O)cc1` here?
**A.** 0.991 ± 0.042

**Q.** With `C/N=C(/NC#N)NCCSCc1csc(NC(=N)N)n1` as the molecule, how does the cell viability read?
**A.** 1.01 ± 0.014

**Q.** Which cell viability does the source give for `C[C@@H]1O[C@H]2O[C@@H]3[C@@H](C)OC(c4ccc5c(c4O)C(=O)c4ccc(C[C@@](C)(O)CC(=O)O)c(O)c4C5=O)C[C@H]3O[C@H]2CC1=O` (stereo not given in full) [Fridamycin D] here?
**A.** 1.02 ± 0.021

**Q.** How did the cell viability turn out when `COc1ccc2c(c1)[C@@]1(C)CCC(=O)C[C@H]1CC2` [5beta-12-METHOXY-4,4-BISNOR-8,11,13-PODOCARPATRIEN-3-ONE] was run?
**A.** 1.01 ± 0.037

**Q.** With `Cc1cc(O)cc(=O)o1` as the molecule, how does the cell viability read?
**A.** 1.04 ± 0.028

**Q.** `CC(=O)OCC(=O)[C@@]1(O)CC[C@H]2[C@@H]3CCC4=CC(=O)C=C[C@]4(C)[C@H]3[C@@H](O)C[C@@]21C` was tested. Which cell viability did it give?
**A.** 0.936 ± 0.0042

**Q.** `NC[C@H]1O[C@H](O[C@H]2[C@H](O)[C@@H](O[C@H]3O[C@H](CO)[C@@H](O)[C@H](N)[C@H]3O)[C@H](N)C[C@@H]2N)[C@H](N)[C@@H](O)[C@@H]1O` was tested. Which cell viability did it give?
**A.** 1.02 ± 0.052

**Q.** With `CC(CN1c2ccccc2Sc2ccccc21)N(C)C` (stereo not given) as the molecule, how does the cell viability read?
**A.** 1.08 ± 0.014

**Q.** How did the cell viability turn out when `CC(C)=CCc1c(O)cc2occ(-c3ccc4c(c3)OCO4)c(=O)c2c1O` was run?
**A.** 0.972 ± 0.018

**Q.** With `CO[C@H]1/C=C/O[C@@]2(C)Oc3c(C)c(O)c4c(O)c(c(/C=N/N5CCN(C)CC5)c(O)c4c3C2=O)NC(=O)/C(C)=C\C=C\[C@H](C)[C@H](O)[C@@H](C)[C@@H](O)[C@@H](C)[C@H](OC(C)=O)[C@@H]1C` as the molecule, how does the cell viability read?
**A.** 1.05 ± 0.028

**Q.** `c1ccc2c(c1)CN1CCCC1=N2` was tested. Which cell viability did it give?
**A.** 0.998 ± 0.032

**Q.** `CC1(C)CC2C1CC[C@]1(CBr)CCC3C(CC(=O)O)C(=O)O[C@@]32C1` (stereo not given in full) [BROMO-3-HYDROXY-4-(SUCCIN-2-YL)-CARYOLANE gamma-LACTONE] was tested. Which cell viability did it give?
**A.** 0.987 ± 0.033

**Q.** How did the cell viability turn out when `NC(=O)c1ccc[n+]([C@@H]2O[C@H](COP(=O)([O-])OP(=O)(O)OC[C@H]3O[C@@H](n4cnc5c(N)ncnc54)[C@H](O)[C@@H]3O)[C@@H](O)[C@H]2O)c1` was run?
**A.** 0.942 ± 0.027

**Q.** Which cell viability does the source give for `COc1ccc(C2C(=O)c3ccccc3C2=O)cc1` here?
**A.** 1.01 ± 0.045

**Q.** For `N=C1C=CC(=C(c2ccc(N)cc2)c2ccc(N)cc2)C=C1`, which cell viability is on record?
**A.** 0.829 ± 0.053

**Q.** How did the cell viability turn out when `CC(C(=O)O)c1ccc2c(c1)[nH]c1ccc(Cl)cc12` (stereo not given) was run?
**A.** 0.968 ± 0.0071

**Q.** `CO/N=C(\C(=O)N[C@@H]1C(=O)N2C(C(=O)O)=C(COC(C)=O)CS[C@H]12)c1csc(N)n1` was tested. Which cell viability did it give?
**A.** 0.969 ± 0.031

**Q.** For `Cc1cc(N)c2ccccc2[n+]1CCCCCCCCCC[n+]1c(C)cc(N)c2ccccc21`, which cell viability is on record?
**A.** 0.989 ± 0.087

**Q.** For `CCOc1ccc(Cc2nccc3cc(OCC)c(OCC)cc23)cc1OCC`, which cell viability is on record?
**A.** 0.921 ± 0.0071

**Q.** For `Nc1nccs1`, which cell viability is on record?
**A.** 1.02 ± 0.033

**Q.** How did the cell viability turn out when `CCC(C)C(=O)OC1[C@@H]2CC3=C4CC(=O)O[C@@H](c5ccoc5)[C@]4(C)CCC3[C@@](C)(C2=O)[C@@H](CC(=O)OC)C1(C)C` (stereo not given in full) was run?
**A.** 1.18 ± 0.092

**Q.** `CC(C)[C@@H]1CC[C@@H](C)C[C@H]1OC(=O)c1ccccc1` was tested. Which cell viability did it give?
**A.** 1.06 ± 0.042

**Q.** Which cell viability does the source give for `CCCCC(=O)Oc1ccccc1C(=O)O` here?
**A.** 0.988 ± 0.018

**Q.** With `NS(=O)(=O)c1cc(C2(O)NC(=O)c3ccccc32)ccc1Cl` (stereo not given) as the molecule, how does the cell viability read?
**A.** 0.986 ± 0.1

**Q.** How did the cell viability turn out when `CC1Cc2ccccc2N1NC(=O)c1ccc(Cl)c(S(N)(=O)=O)c1` (stereo not given) was run?
**A.** 1 ± 0.013

**Q.** How did the cell viability turn out when `Clc1ccccc1CN1CCc2sccc2C1` was run?
**A.** 1 ± 0.057

**Q.** For `COc1cc(O)cc(OC)c1OC`, which cell viability is on record?
**A.** 0.942 ± 0.074

**Q.** For `C#C[C@]1(OC(C)=O)CC[C@H]2[C@@H]3CCC4=CC(=O)CC[C@@H]4[C@H]3CC[C@@]21C`, which cell viability is on record?
**A.** 0.973 ± 0.052

**Q.** With `CN1CCN(CC/C=C2/c3ccccc3Sc3ccc(S(=O)(=O)N(C)C)cc32)CC1` as the molecule, how does the cell viability read?
**A.** 1.07 ± 0.064

**Q.** With `COc1cccc2c1C(=O)c1c(O)c3c(c(O)c1C2=O)CC(O)(C(C)O)CC3OC1CC(NC=O)C(O)C(C)O1` (stereo not given) [Baumycin C2] as the molecule, how does the cell viability read?
**A.** 1 ± 0.036

**Q.** How did the cell viability turn out when `COc1ccc(-c2cc(=O)c3cc(OC)ccc3o2)cc1` was run?
**A.** 0.998 ± 0.059

**Q.** Which cell viability does the source give for `Oc1c(Cl)cc(Cl)c2cccnc12` here?
**A.** 0.963 ± 0.033

**Q.** `COC1=CC(=O)C(C(=O)c2ccccc2)=CC1=O` was tested. Which cell viability did it give?
**A.** 0.975 ± 0.028

**Q.** Which cell viability does the source give for `CC(=O)OCC(=O)[C@@]1(O)CC[C@H]2[C@@H]3CCC4=CC(=O)CC[C@]4(C)[C@H]3C(=O)C[C@@]21C` here?
**A.** 1.12 ± 0.12

**Q.** Which cell viability does the source give for `COc1ccc2c3c1O[C@H]1C[C@@H](O)C=C[C@@]31CCN(C)C2` here?
**A.** 1.03 ± 0.045

**Q.** For `CCS(=O)(=O)CCn1c([N+](=O)[O-])cnc1C`, which cell viability is on record?
**A.** 1.01 ± 0.032

**Q.** `CN1CCN(C2=Nc3ccccc3Oc3ccc(Cl)cc32)CC1` was tested. Which cell viability did it give?
**A.** 0.927 ± 0.0028

**Q.** Which cell viability does the source give for `COc1c2c(c(O)c3c4c(c(C)cc13)C1OC3(C(OC)OC)OC1C(O[C@H]1C[C@@H](O)[C@@](O)(C(C)=O)[C@H](C)O1)(O4)C3(O)CO)C(=O)C(O)CC2O[C@H]1C[C@@](C)(O)[C@H](OC(C)=O)[C@H](C)O1` (stereo not given in full) [Trioxacarcin B] here?
**A.** 1.06

**Q.** How did the cell viability turn out when `CC[C@H](C)[C@@H]1NC(=O)[C@H](C)NC1=O` [Cyclo(alanylisoleucyl)] was run?
**A.** 1.07 ± 0.014
